In PubChem BioAssay (NCATS):
The source made the active and inactive calls. The call rests on the fitted dose curve.

Test: qHTS drug screen for cell cycle checkpoint inhibitors in PARPi-resistant BRCA-mutant ovarian cancer cell lines. (AID 1963452)
Conditions: PEO1/OlaR viability, CellTiter-Glo luminescence, 96 h, stronger effect = lower value
Procedure, shortened: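 PEO1, PEO4 and PEO1/OlaR ovarian cancer cells, 600 per well, exposed 96 h at 37C to a dilution series. Viability read by CellTiter-Glo luminescence, normalized to DMSO and empty wells; activity summarized as Z-AUC.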

[1] = measured here: PEO1 parental Z-AUC

| SMILES | Z-AUC | Z-AUC [1] | Z-AUC (measured here: PEO4 Z-AUC) |
| --- | --- | --- | --- |
| CCCCc1ccc(NS(=O)(=O)c2ccc(C)c(C(=O)N3CCN(c4cccc(C)c4C)CC3)c2)cc1 | 1.4 (inactive) | 1.5 | 1.44 |
| COc1nccc(-c2c(-c3ccc(F)cc3)ncn2C2CCC(O)CC2)n1 (configuration not stated) | 1.26 (inactive) | 1.27 | 1.21 |
| O=C(O)CCNc1cc(N2CCc3ccccc3CC2)nc(-c2ccccn2)n1 | 0.743 (inactive) | 0.477 | 0.175 |
| Cc1cnc(-c2cc(N3CCN(C(=O)CCS(C)(=O)=O)CC3)ncc2Cl)c(C)c1 | 0.449 (inactive) | 1.67 | 1.63 |
| Cc1cc(-c2ncc(CC(=O)Nc3ccc(-c4cnccn4)cn3)cc2C)ccn1 | -1.15 (inactive) | -0.663 | -0.646 |
| COc1cc([C@@H]2c3cc4c(cc3[C@@H](O[C@@H]3O[C@@H]5CO[C@@H](C)O[C@@H]5[C@H](O)[C@@H]3O)[C@H]3COC(=O)[C@H]23)OCO4)cc(OC)c1O | -0.699 (inactive) | -1.32 | -0.275 |
| CC[C@@H]([C@H](C)O)n1ncn(-c2ccc(N3CCN(c4ccc(OCC5CO[C@@](Cn6cncn6)(c6ccc(F)cc6F)C5)cc4)CC3)cc2)c1=O (some centres not stated) | 0.357 (inactive) | -0.0959 | -0.133 |
| NC(=O)c1ccc(N(C(N)=O)c2c(F)cccc2F)nc1-c1ccc(F)cc1F | -0.305 (inactive) | -0.387 | 0.295 |
| CNC1CCC(N(Cc2cccc(-c3ccncc3)c2)C(=O)c2sc3ccccc3c2Cl)CC1 (configuration not stated) | 0.143 (inactive) | 0.312 | 0.329 |
| CO[C@@H]1C(N(C)C(=O)c2ccccc2)C[C@H]2O[C@]1(C)n1c3ccccc3c3c4c(c5c6ccccc6n2c5c31)C(=O)NC4=O (some centres not stated) | 0.0475 (inactive) | 0.0888 | -0.413 |
| C[C@@H](N)c1ccc(C(=O)Nc2ccnc3[nH]ccc23)cc1 | 0.345 (inactive) | 0.635 | 0.729 |
| Cc1ccc(NC(=O)c2ccc(CN3CCN(C)CC3)cc2)cc1Nc1nc(-c2cccnc2)cs1 | -0.78 (inactive) | -0.735 | -0.741 |
| CN1c2ccccc2C(=O)N2CCc3c([nH]c4ccccc34)C21 (configuration not stated) | 0.807 (inactive) | -0.272 | -0.128 |
| c1ccc(-c2oc3ncnc(NC[C@@H]4CCCO4)c3c2-c2ccccc2)cc1 | -1.81 (inactive) | -0.438 | -1.2 |
| Cc1ccc(NC(=O)c2cccc(N(C)C)c2)cc1NC(=O)c1ccc(O)cc1 | 1.75 (inactive) | 1.05 | 0.905 |
| CC(C)CNc1ccnc(NCc2csc(-c3ccccc3)n2)n1 | -1 (inactive) | -0.906 | -0.83 |
| COc1ccc2nc3cc(Cl)ccc3c(Nc3cc(CN4CCCC4)c(O)c(CN4CCCC4)c3)c2n1 | 1.63 (inactive) | 0.591 | 1.29 |
| O=[N+]([O-])c1ccc(Nc2ccccc2-c2ccccc2)c2nonc12 | 0.186 (inactive) | 0.785 | 0.946 |
| C[C@@H](O[C@H]1OCCN(Cc2n[nH]c(=O)[nH]2)[C@@H]1c1ccc(F)cc1)c1cc(C(F)(F)F)cc(C(F)(F)F)c1 | -0.0654 (inactive) | -0.373 | -0.245 |
| CC(C)C[C@H](NC(=O)c1cc2ccccc2s1)C(=O)N1CCN(C(=O)[C@H](CO)NS(=O)(=O)c2ccc(Cl)cc2Cl)CC1 | -0.613 (inactive) | -0.17 | -1.13 |
| CCN1CCC(n2cc(CNc3cc(Cl)c4ncc(C#N)c(Nc5ccc(F)c(Cl)c5)c4c3)nn2)CC1 | -1.28 (inactive) | -0.754 | -1.71 |
| Nc1ncnc2c1c(-c1cccc(OCc3ccccc3)c1)cn2C1CC(CN2CCC2)C1 (configuration not stated) | -0.485 (inactive) | -0.126 | -0.746 |

| SMILES | Z-AUC | Z-AUC [1] | Z-AUC (measured here: PEO4 Z-AUC) |
| --- | --- | --- | --- |
| COc1cc2nccc(Oc3ccc(NC(=O)Nc4ccc(F)cc4F)c(F)c3)c2cc1OC | 0.868 (inactive) | 0.566 | 0.26 |
| CCCCn1c(=O)n(Cc2ccccc2F)c(=O)c2[nH]c(Cc3ccc(NC(C)=O)cc3)nc21 | -0.247 (inactive) | -0.269 | 0.0892 |
| Cc1cnc(CNC(=O)c2c(=O)c3ccc(N4CCCN(C)CC4)nc3n3c2sc2ccccc23)cn1 | -0.335 (inactive) | -0.603 | 0.0193 |
| COc1cc2nccc(Oc3ccc(NC(=O)Nc4cc(C)on4)c(Cl)c3)c2cc1OC | -0.11 (inactive) | 0.0474 | 0.0316 |
| C[C@]12CC[C@@H]3c4ccc(O)cc4CC[C@H]3[C@H]1[C@@H](O)[C@@H](O)[C@H]2O | 1 (inactive) | 0.841 | 0.542 |
| COc1ccc(-c2oc3c(CC=C(C)C)c(O)cc(O)c3c(=O)c2O)cc1 | 0.707 (inactive) | 0.584 | 0.876 |
| N#CC(c1ccnc(NCCc2cccnc2)n1)c1nc2ccccc2s1 (configuration not stated) | 1.07 (inactive) | 0.451 | 0.404 |
| N#Cc1ccc(Oc2ccc3c(c2)COB3O)cc1 | 0.18 (inactive) | 0.583 | 0.594 |
| CC(C)(O)CC(=O)NCCn1ccc2ncnc(Nc3ccc(Oc4cccc(C(F)(F)F)c4)c(Cl)c3)c21 | 0.0129 (inactive) | -0.0981 | -0.515 |
| COC(=O)Nc1ccc(-c2nc(N3CCOCC3)c3cnn(C4CCN(C(=O)OC)CC4)c3n2)cc1 | 0.0604 (inactive) | -0.0911 | -0.355 |
| NCc1c[nH]c(=S)n1[C@H]1CCc2c(F)cc(F)cc2C1 | -0.555 (inactive) | -0.422 | -0.786 |
| c1ccc(CNc2nc(N3CCOc4ccccc43)nc3c2CCCC3)cc1 | 0.483 (inactive) | 0.277 | 1.17 |
| Cc1ccc(S(=O)(=O)Nc2nc3ccccc3nc2Nc2ccc3nsnc3c2)cc1 | -0.8 (inactive) | -0.564 | -0.705 |
| CNC(=O)c1ccc2c(C(=Nc3cccc(CN(C)C)c3)c3ccccc3)c(O)[nH]c2c1 | -0.0393 (inactive) | 0.42 | 0.638 |
| O=C(CC12CC3CC(CC(C3)C1)C2)Nc1cccc2nc(NCCNCCO)ccc12 | 0.783 (inactive) | 0.506 | 0.728 |
| CC1(COc2ccc3c(c2)ncn3-c2ccc3cccc(N4CCC(N)CC4)c3n2)COC1 | 0.496 (inactive) | -0.0934 | -0.193 |
| Cc1cc(C(C)Nc2ccccc2)c2nc(N3CCOCC3)cc(=O)n2c1 (configuration not stated) | 0.744 (inactive) | 1.25 | 1.25 |
| COc1ccc(-c2cc3nccn3c(Nc3ncccc3C(N)=O)n2)cc1OC | 0.398 (inactive) | 0.401 | 0.0675 |
| c1cc(OCCN2CCCCC2)cc(-c2n[nH]c3ccc(-c4ncn[nH]4)cc23)c1 | -0.663 (inactive) | -0.209 | -0.626 |
| CNC(=O)c1cc(COc2nnc(Nc3ccc(Cl)cc3)c3ccoc23)ccn1 | 0.731 (inactive) | 0.432 | 0.337 |
| CN1N=C(N)c2cn([C@@H]3O[C@H](COP(=O)(O)O)[C@@H](O)[C@@H]3O)c3ncnc1c23 | -0.375 (inactive) | -0.488 | -0.707 |
| Cc1cccc(-c2[nH]c(C(C)(C)C)nc2-c2ccc3c(c2)OCO3)n1 | -0.37 (inactive) | -0.0617 | 0.278 |
